Reference: PMC5540273 (PLoS ONE, 2017)

Tests used:
Details in all cases: concentration: 1 μM, replicates: in singlicate; n = 1
[1] = tested on: T1, ERK1
T1 construct: gene MAPK3

[2] = tested on: T2, ERK2
T2 construct: gene MAPK1

[3] = tested on: T3, ERK3
T3 construct: gene MAPK6

[4] = tested on: T4, ERK4
T4 construct: gene MAPK4

[5] = tested on: T5, ERK5
T5 construct: gene MAPK7

[6] = tested on: T6, ERK8
T6 construct: gene MAPK15

[7] = tested on: ERN1
[8] = tested on: T7, FAK
T7 construct: gene PTK2

[9] = tested on: FER
[10] = tested on: FES
[11] = tested on: FGFR1
[12] = tested on: FGFR2
[13] = tested on: FGFR3
[14] = tested on: FGFR4
[15] = tested on: FGR
[16] = tested on: FLT1
[17] = tested on: FLT3-autoinhibited
[18] = tested on: FLT3
[19] = tested on: FLT4
[20] = tested on: FRK
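Note: KINOMEscan kinase panel screen.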

Row | Structure (SMILES) | %Inh [1] | %Inh [2] | %Inh [3] | %Inh [4] | %Inh [5] | %Inh [6] | %Inh [7] | %Inh [8] | %Inh [9] | %Inh [10] | %Inh [11] | %Inh [12] | %Inh [13] | %Inh [14] | %Inh [15] | %Inh [16] | %Inh [17] | %Inh [18] | %Inh [19] | %Inh [20]
1 | Cc1ccc(C(=O)N2CC[C@@H](O)C2)cc1-n1c(C)cc(OCc2ccc(F)cc2F)c(Br)c1=O | 0% | 0% | 0% | 9% | 0% | 0% | 0% | 0% | 1% | 0% | 80% | 66% | 21% | 0% | 0% | 46% | 0% | 14% | 0% | 14%
2 | Cc1ccc(S(=O)(=O)Nc2ccc(Nc3nccc(Nc4cccc5[nH]ncc45)n3)cc2)cc1 [GSK581271] | 0% | 0% | 0% | 5% | 0% | 28% | 0% | 0% | 7% | 0% | 0% | 15% | 7% | 0% | 56% | 19% | 0% | 28% | 5% | 73%
3 | COC(=O)Nc1nc2ccc(Oc3ccc(NC(=O)Nc4cc(C(F)(F)F)ccc4F)cc3)cc2n1C.Cl [GW692089] | 0% | 0% | 0% | 0% | 0% | 72% | 0% | 0% | 21% | 3% | 2% | 0% | 7% | 0% | 28% | 89% | 3% | 99% | 87% | 69%
4 | Cn1cc(-c2ccc3c(c2)CCN3C(=O)Cc2cccc(Cl)c2)c2c(N)ncnc21 [GSK2606590] | 0% | 10% | 0% | 11% | 0% | 0% | 0% | 0% | 35% | 0% | 23% | 0% | 0% | 0% | 35% | 59% | 1% | 91.8% | 45% | 8%
5 | COc1ccc(-c2coc3ccc(-c4nnc(SCc5ccc(OC)c(C(F)(F)F)c5)o4)cc23)cc1 | 8% | 24% | 0% | 3% | 2% | 2% | 44% | 10% | 0% | 4% | 0% | 17% | 17% | 2% | 0% | 0% | 19% | 10% | 13% | 0%
6 | Cl.Cl.NCC(C(=O)Nc1cc(Br)c(-c2ccnc3[nH]ccc23)s1)c1ccccc1 (stereo not drawn) [GSK1269851] | 6% | 0% | 0% | 6% | 0% | 74% | 18% | 0% | 18% | 38% | 30% | 8% | 27% | 44% | 55% | 16% | 20% | 86% | 0% | 12%
7 | Nc1n[nH]c2cnc(-c3ccccc3)cc12 [SB-642124] | 0% | 0% | 0% | 25% | 0% | 6% | 13% | 0% | 0% | 0% | 2% | 35% | 16% | 13% | 32% | 0% | 0% | 0% | 8% | 10%
8 | O=C(Nc1cccc(-c2nn3ncccc3c2-c2ccnc(Nc3ccccc3)n2)c1)c1c(F)cccc1F [GSK198271] | 0% | 6% | 0% | 20% | 4% | 0% | 32% | 0% | 45% | 6% | 0% | 7% | 3% | 14% | 97.2% | 98.4% | 0% | 72% | 77% | 89%
9 | Cc1ccc(C(=O)Nc2ccc(Nc3ccnc4cc(-c5nccs5)ccc34)cc2O)cc1.Cl [GW494702] | 0% | 0% | 0% | 0% | 0% | 11% | 0% | 0% | 34% | 24% | 0% | 35% | 13% | 0% | 73% | 14% | 0% | 14% | 0% | 67%
